# Measurements reported in publication PMC7862700, “An all-to-all approach to the identification of sequence-specific readers for epigenetic DNA modifications on cytosine”.
# How the values were obtained:
# Assay in all cases: DAPPL (digital affinity profiling via proximity ligation, sequencing); 10 mM Tris-HCl pH 7.5, 50 mM NaCl, 1 mM DTT, 4% glycerol, room temperature, 30 min; GST-TFs on glutathione beads, 16-mer random dsDNA library, 0.1% formaldehyde crosslink after washing; high values mean tight binding
# [1] = biological target: T1, FLI1 (Homo sapiens, UniProt Q01543 1-452); conditions: protein: recombinant; tags: N-terminal GST; dsDNA, one strand shown
# T1 sequence: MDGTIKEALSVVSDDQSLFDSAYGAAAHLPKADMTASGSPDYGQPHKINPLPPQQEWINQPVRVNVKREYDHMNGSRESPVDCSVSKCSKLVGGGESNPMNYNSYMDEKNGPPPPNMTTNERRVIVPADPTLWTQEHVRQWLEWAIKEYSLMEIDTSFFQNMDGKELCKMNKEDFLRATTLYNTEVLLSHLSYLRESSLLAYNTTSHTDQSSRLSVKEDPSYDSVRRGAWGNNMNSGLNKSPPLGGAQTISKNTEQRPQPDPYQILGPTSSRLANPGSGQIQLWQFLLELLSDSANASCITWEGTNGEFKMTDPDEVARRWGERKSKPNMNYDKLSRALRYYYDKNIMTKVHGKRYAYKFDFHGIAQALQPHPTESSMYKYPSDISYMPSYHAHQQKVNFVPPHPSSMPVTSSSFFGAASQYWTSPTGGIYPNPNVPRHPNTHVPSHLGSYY
# In short: (§1)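 GST fusions of human transcription factors were expressed in yeast and captured with glutathione beads. Once given DNA barcodes and pooled alongside a tag-only sample, they were incubated for 30 min at room temperature with 200 nmole of a random double-stranded 16-mer DNA library in Tris/NaCl/DTT/glycerol buffer, then washed, crosslinked (0.1% formaldehyde), proximity-ligated, PCR-amplified and sequenced on an Illumina NextSeq500. The binding signal of each hexamer is its read frequency for a factor divided by its frequency for the tag-only sample.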
# [2] = biological target: T2, ELK1 (Homo sapiens, UniProt P19419 1-428); conditions: protein: recombinant; tags: N-terminal GST; dsDNA, one strand shown
# T2 sequence: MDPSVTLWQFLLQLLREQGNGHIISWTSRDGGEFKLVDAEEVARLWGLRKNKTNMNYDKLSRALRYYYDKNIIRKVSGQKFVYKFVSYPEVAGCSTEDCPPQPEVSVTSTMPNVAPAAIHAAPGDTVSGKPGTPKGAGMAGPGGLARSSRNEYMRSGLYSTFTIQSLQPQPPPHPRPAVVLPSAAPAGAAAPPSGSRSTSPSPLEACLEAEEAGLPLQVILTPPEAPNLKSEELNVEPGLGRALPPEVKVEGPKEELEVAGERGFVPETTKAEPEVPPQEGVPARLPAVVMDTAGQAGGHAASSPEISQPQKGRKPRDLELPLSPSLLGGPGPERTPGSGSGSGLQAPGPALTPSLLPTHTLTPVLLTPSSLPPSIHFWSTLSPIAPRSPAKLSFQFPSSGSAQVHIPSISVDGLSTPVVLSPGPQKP
# In short: as §1
# [3] = biological target: T3, GABPA (Homo sapiens, UniProt Q06546 1-454); conditions: protein: recombinant; tags: N-terminal GST; dsDNA, one strand shown
# T3 sequence: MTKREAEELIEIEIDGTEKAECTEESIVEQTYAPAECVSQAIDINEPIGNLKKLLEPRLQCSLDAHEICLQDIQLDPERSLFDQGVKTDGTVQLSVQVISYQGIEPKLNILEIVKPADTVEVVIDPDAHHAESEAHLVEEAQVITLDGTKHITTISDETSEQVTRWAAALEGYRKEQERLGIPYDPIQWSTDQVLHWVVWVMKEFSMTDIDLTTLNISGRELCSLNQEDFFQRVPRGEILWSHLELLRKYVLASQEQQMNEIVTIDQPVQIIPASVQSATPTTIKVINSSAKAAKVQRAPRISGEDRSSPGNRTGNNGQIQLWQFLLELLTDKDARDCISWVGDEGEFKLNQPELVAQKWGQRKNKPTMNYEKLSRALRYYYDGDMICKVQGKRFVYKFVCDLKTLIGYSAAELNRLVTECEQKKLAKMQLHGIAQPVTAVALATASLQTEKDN
# In short: as §1
# [4] = biological target: T4, ERG (Homo sapiens, UniProt P11308 1-479); conditions: protein: recombinant; tags: N-terminal GST; dsDNA, one strand shown
# T4 sequence: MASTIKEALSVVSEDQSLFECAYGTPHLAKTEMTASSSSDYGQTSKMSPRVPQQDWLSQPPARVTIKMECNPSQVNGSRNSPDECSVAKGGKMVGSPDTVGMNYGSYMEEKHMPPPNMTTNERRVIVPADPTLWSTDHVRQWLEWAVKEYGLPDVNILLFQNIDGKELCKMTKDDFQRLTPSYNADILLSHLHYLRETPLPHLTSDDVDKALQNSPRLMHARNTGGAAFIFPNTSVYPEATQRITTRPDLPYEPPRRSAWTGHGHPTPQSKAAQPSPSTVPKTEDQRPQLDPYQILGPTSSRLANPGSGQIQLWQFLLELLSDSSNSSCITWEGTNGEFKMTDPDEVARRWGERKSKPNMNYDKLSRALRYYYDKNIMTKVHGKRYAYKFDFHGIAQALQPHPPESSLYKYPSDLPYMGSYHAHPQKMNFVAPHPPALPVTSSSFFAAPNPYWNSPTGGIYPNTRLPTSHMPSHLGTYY
# In short: as §1
# [5] = biological target: ELF1 (Homo sapiens, UniProt P32519 1-619); conditions: protein: recombinant; tags: N-terminal GST; dsDNA, one strand shown
# Sequence of ELF1 (P32519 whole entry): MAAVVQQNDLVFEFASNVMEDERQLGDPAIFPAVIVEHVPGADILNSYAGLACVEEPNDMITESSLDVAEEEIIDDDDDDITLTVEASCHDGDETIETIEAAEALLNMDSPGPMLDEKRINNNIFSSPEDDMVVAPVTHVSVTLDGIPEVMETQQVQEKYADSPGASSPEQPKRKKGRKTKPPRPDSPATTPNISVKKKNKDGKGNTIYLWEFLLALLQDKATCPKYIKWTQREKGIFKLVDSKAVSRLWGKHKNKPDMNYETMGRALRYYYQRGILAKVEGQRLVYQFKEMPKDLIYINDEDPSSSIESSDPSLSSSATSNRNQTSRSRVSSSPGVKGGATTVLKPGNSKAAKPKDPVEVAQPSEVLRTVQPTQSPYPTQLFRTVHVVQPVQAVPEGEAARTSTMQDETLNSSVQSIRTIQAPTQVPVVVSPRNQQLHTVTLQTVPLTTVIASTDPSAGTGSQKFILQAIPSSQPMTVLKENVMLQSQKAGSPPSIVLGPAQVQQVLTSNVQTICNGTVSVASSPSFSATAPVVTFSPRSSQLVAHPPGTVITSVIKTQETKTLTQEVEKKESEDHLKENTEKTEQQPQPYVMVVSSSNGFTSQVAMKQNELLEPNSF
# In short: as §1
# [6] = biological target: T5, EHF (Homo sapiens, UniProt Q9NZC4 1-300); conditions: protein: recombinant; tags: N-terminal GST; dsDNA, one strand shown
# T5 sequence: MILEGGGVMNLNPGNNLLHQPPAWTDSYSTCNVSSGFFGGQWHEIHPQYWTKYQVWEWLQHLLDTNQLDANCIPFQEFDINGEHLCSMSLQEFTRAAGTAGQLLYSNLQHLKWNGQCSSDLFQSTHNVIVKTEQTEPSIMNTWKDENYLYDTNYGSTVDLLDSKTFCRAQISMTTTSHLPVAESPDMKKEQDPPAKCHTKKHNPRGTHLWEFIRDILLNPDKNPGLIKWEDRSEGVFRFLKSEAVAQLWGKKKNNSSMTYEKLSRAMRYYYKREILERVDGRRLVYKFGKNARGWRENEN
# In short: as §1
# [7] = biological target: SPI1 (Homo sapiens, UniProt P17947 1-270); conditions: protein: recombinant; tags: N-terminal GST; dsDNA, one strand shown
# In short: as §1
# [8] = biological target: SPIB (Homo sapiens, UniProt Q01892 1-262); conditions: protein: recombinant; tags: N-terminal GST; dsDNA, one strand shown
# Sequence of SPIB (Q01892 whole entry): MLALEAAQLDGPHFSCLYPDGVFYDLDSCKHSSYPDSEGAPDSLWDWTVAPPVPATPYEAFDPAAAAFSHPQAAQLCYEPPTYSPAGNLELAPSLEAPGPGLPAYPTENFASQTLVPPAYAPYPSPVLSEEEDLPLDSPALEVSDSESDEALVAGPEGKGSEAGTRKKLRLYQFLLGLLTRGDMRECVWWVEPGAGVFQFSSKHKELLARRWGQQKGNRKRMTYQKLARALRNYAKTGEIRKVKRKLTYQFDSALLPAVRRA
# In short: as §1
# [9] = biological target: T6, ELK3 (Homo sapiens, UniProt P41970 1-407); conditions: protein: recombinant; tags: N-terminal GST; dsDNA, one strand shown
# T6 sequence: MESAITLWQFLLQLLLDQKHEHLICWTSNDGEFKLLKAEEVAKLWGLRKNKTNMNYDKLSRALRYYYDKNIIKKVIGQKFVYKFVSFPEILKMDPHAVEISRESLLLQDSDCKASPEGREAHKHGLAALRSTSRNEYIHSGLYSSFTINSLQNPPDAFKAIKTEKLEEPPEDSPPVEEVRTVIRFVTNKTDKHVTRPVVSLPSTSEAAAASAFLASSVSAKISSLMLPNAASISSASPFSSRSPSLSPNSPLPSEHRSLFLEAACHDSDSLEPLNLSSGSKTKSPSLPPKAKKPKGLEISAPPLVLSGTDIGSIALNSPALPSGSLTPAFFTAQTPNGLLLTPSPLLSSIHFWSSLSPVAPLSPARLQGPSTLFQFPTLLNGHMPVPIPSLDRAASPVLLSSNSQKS
# In short: as §1
# [10] = biological target: T7, FEV (Homo sapiens, UniProt Q99581 1-238); conditions: protein: recombinant; tags: N-terminal GST; dsDNA, one strand shown
# T7 sequence: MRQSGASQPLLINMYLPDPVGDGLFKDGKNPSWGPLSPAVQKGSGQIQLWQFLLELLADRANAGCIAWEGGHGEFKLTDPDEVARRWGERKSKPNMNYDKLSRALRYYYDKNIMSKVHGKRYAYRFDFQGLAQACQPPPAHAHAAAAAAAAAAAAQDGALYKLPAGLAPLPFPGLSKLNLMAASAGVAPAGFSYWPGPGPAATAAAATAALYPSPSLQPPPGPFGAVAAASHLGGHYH
# In short: as §1
# [11] = biological target: ETV5 (Homo sapiens, UniProt P41161 1-510); conditions: protein: recombinant; tags: N-terminal GST; dsDNA, one strand shown
# Sequence of ETV5 (P41161 whole entry): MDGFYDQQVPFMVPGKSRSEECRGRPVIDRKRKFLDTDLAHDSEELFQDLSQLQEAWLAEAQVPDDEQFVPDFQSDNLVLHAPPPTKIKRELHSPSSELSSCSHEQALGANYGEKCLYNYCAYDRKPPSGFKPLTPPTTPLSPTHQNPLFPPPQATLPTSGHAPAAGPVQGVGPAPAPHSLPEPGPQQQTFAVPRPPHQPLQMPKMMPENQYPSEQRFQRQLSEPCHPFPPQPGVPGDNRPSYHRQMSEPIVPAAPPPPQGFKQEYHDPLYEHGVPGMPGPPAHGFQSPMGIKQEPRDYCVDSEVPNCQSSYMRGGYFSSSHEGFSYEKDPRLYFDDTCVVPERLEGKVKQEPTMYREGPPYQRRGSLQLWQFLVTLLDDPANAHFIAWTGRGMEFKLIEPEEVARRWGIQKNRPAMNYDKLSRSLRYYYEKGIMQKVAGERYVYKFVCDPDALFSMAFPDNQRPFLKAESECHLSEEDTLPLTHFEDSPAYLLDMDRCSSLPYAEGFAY
# In short: as §1
# [12] = biological target: HSF1 (Homo sapiens, UniProt Q00613 1-529); conditions: protein: recombinant; tags: N-terminal GST; chain copies: 3; dsDNA, one strand shown
# Sequence of HSF1 (Q00613 whole entry): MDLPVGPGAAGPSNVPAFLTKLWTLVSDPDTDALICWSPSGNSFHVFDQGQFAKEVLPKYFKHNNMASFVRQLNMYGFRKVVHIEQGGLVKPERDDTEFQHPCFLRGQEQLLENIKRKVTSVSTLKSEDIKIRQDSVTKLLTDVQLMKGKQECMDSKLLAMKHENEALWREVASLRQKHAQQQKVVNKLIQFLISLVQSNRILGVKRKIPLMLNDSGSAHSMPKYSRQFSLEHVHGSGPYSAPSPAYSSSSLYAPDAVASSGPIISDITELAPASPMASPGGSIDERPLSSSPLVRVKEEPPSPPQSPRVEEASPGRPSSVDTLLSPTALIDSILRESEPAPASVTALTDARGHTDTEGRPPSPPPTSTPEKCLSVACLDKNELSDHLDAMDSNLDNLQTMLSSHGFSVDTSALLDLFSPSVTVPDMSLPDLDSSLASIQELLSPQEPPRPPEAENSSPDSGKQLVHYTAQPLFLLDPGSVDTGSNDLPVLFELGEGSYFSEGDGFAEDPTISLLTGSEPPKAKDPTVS
# In short: as §1
# [13] = biological target: T8, SPIC (Homo sapiens, UniProt Q8N5J4 1-248); conditions: protein: recombinant; tags: N-terminal GST; dsDNA, one strand shown
# T8 sequence: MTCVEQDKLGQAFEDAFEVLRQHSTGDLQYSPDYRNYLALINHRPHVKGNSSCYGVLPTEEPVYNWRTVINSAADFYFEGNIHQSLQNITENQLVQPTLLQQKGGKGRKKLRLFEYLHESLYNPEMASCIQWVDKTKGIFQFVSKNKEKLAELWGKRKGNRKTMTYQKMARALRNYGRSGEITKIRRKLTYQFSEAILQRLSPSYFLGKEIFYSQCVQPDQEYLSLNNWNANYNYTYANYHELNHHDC
# In short: as §1
# [14] = biological target: ELF4 (Homo sapiens, UniProt Q99607 1-663); conditions: protein: recombinant; tags: N-terminal GST; dsDNA, one strand shown
# Sequence of ELF4 (Q99607 whole entry): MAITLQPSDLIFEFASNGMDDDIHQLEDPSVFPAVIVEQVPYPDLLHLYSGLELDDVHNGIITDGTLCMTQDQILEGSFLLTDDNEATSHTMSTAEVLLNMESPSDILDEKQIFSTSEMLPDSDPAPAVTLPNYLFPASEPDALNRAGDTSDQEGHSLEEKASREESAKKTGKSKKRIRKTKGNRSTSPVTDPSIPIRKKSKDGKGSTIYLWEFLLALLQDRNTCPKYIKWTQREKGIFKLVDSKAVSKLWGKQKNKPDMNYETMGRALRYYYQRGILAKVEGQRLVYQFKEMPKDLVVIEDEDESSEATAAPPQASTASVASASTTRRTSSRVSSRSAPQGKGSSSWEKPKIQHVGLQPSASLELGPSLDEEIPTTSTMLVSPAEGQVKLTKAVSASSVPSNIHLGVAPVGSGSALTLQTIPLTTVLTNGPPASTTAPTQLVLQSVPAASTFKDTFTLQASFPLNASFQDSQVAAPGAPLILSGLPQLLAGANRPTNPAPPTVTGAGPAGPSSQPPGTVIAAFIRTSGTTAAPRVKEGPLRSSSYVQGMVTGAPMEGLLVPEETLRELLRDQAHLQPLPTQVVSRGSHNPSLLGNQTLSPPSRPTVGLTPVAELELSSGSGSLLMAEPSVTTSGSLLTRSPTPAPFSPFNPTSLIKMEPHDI
# In short: as §1
# [15] = biological target: T9, ELK4 (Homo sapiens, UniProt P28324-2 1-405); conditions: protein: recombinant; tags: N-terminal GST; dsDNA, one strand shown
# T9 sequence: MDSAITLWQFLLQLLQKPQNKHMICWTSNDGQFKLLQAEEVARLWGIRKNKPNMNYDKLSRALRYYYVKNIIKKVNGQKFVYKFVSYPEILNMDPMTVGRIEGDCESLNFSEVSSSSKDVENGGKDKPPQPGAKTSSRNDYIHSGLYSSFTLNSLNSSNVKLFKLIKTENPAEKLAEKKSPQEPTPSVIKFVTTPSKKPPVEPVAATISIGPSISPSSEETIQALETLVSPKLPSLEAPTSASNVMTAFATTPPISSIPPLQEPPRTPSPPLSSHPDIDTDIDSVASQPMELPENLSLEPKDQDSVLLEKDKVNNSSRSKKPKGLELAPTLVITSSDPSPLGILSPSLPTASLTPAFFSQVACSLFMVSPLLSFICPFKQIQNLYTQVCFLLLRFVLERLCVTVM
# In short: as §1
# [16] = biological target: T10, ETV2 (Homo sapiens, UniProt O00321 1-342); conditions: protein: recombinant; tags: N-terminal GST; dsDNA, one strand shown
# T10 sequence: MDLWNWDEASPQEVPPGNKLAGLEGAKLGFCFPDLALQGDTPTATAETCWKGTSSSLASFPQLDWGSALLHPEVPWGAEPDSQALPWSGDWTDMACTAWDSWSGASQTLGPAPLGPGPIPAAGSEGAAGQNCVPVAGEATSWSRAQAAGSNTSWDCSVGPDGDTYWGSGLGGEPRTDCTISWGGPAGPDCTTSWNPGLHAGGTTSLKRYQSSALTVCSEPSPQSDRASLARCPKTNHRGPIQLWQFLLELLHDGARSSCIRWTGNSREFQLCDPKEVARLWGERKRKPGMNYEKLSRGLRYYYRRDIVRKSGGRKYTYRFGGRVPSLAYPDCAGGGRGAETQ
# In short: as §1
# [17] = biological target: T11, ELF3 (Homo sapiens, UniProt P78545 1-371); conditions: protein: recombinant; tags: N-terminal GST; dsDNA, one strand shown
# T11 sequence: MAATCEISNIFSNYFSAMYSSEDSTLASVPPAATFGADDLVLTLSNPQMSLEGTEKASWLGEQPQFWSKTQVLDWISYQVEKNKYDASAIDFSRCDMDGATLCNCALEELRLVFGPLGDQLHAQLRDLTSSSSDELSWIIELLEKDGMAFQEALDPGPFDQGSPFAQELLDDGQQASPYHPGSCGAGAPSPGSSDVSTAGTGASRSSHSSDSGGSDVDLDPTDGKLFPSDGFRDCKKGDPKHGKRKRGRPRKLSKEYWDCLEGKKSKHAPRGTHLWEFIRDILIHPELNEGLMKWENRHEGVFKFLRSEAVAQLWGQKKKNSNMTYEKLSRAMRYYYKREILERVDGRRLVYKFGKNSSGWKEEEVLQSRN
# In short: as §1
# [18] = biological target: CRX (Homo sapiens, UniProt O43186 1-299); conditions: protein: recombinant; tags: N-terminal GST; dsDNA, one strand shown
# Sequence of CRX (O43186 whole entry): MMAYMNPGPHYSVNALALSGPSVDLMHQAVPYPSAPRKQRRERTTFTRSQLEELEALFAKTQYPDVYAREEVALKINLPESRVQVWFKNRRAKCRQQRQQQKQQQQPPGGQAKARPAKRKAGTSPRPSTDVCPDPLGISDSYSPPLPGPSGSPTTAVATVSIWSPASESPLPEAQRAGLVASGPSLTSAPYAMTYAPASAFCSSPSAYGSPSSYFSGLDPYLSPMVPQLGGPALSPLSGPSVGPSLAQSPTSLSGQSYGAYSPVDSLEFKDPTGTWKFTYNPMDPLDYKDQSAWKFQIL
# In short: as §1
# [19] = biological target: ETV1 (Homo sapiens, UniProt P50549 1-477); conditions: protein: recombinant; tags: N-terminal GST; dsDNA, one strand shown
# Sequence of ETV1 (P50549 whole entry): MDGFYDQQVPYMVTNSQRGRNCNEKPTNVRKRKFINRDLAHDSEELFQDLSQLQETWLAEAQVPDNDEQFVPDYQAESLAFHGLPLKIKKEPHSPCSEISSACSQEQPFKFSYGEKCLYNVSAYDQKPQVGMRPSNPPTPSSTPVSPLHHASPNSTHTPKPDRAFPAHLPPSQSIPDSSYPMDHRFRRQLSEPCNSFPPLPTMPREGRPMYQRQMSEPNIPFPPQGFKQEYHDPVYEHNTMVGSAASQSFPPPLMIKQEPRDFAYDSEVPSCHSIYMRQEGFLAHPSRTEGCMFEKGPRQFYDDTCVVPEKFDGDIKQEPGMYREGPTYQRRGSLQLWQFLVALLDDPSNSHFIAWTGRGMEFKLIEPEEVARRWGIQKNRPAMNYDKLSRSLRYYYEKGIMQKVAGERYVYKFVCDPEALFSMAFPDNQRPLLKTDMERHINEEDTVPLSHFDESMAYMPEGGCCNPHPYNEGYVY
# In short: as §1
sequence,measurement,setting,value
AAAAAG,binding signal,[1],"1.18 fold enrichment (6-mer frequency, TF over GST control)"
same,binding signal,[2],"1.18 fold enrichment (6-mer frequency, TF over GST control)"
same,binding signal,[3],"1.25 fold enrichment (6-mer frequency, TF over GST control)"
same,binding signal,[4],"1.19 fold enrichment (6-mer frequency, TF over GST control)"
same,binding signal,[5],"1.13 fold enrichment (6-mer frequency, TF over GST control)"
same,binding signal,[6],"1.22 fold enrichment (6-mer frequency, TF over GST control)"
same,binding signal,[7],"1.72 fold enrichment (6-mer frequency, TF over GST control)"
same,binding signal,[8],"1.29 fold enrichment (6-mer frequency, TF over GST control)"
same,binding signal,[9],"1.2 fold enrichment (6-mer frequency, TF over GST control)"
same,binding signal,[10],"1.2 fold enrichment (6-mer frequency, TF over GST control)"
same,binding signal,[11],"1.3 fold enrichment (6-mer frequency, TF over GST control)"
same,binding signal,[12],"1.34 fold enrichment (6-mer frequency, TF over GST control)"
same,binding signal,[13],"1.13 fold enrichment (6-mer frequency, TF over GST control)"
same,binding signal,[14],"1.26 fold enrichment (6-mer frequency, TF over GST control)"
same,binding signal,[15],"1.32 fold enrichment (6-mer frequency, TF over GST control)"
same,binding signal,[16],"1.08 fold enrichment (6-mer frequency, TF over GST control)"
same,binding signal,[17],"1.28 fold enrichment (6-mer frequency, TF over GST control)"
same,binding signal,[18],"1.2 fold enrichment (6-mer frequency, TF over GST control)"
same,binding signal,[19],"1.26 fold enrichment (6-mer frequency, TF over GST control)"
